# Test results from PubChem BioAssay AID488969 (Vanderbilt High Throughput Screening Facility, 2010).
# Where “and” joins values, the source holds several entries; their conditions need not be identical. Equal entries are not always repeated. The full ranking holds about 110,000 compounds; the median of “z-score” is about -0.1, and the highest 2% start at about 2. This excerpt belongs to a sample that is enriched for the highest values. Calls of active or inactive are those of the source.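 How the source made its calls: active means z-score in the third read window above 3 or below -3; inactive means the rest.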
# Biological target: Metabotropic glutamate receptor 8 (Rattus norvegicus) (UniProt P70579)
# Assay: rat mGluR8 modulators via GIRK flux, primary screen, cell-based, thallium flux, HTS (AID 488969)
# Conditions: HEK293 rat mGluR8, GIRK (G protein-gated inwardly rectifying potassium channel) thallium flux, FluoZin2; at 10 µM; stronger effect = higher value; submaximal glutamate (EC20) added with thallium
# Sequence of Metabotropic glutamate receptor 8 (Rattus norvegicus) (P70579 whole entry, looked up): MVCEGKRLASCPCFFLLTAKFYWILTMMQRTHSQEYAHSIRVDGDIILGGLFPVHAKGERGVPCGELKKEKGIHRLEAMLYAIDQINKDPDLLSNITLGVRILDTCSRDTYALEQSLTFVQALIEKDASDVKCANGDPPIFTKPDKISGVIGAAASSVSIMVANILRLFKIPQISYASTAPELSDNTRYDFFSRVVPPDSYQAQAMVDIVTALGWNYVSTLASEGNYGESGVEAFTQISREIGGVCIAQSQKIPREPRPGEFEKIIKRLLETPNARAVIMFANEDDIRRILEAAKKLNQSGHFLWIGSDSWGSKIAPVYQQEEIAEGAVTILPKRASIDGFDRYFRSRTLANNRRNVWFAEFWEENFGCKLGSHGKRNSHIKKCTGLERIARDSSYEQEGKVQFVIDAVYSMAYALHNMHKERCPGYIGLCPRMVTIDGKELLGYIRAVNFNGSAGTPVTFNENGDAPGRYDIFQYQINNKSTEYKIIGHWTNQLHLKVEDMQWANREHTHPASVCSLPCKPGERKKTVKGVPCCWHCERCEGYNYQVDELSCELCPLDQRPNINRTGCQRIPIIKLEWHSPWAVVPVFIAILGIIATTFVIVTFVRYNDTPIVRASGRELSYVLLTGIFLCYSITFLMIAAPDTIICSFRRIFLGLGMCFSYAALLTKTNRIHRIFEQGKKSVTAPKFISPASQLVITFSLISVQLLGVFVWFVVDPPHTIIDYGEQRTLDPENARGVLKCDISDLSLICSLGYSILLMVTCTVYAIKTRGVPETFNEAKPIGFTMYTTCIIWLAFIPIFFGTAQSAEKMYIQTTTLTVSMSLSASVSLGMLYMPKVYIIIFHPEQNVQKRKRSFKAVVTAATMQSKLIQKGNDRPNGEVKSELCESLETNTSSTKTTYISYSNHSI
row,SMILES,z-score
1,COc1cccc(NC(=S)N/N=C2/CCCCc3ccccc32)c1,8.28 (active)
2,CCCNC(=O)Cn1cnc2sc(C(=O)N3CCCC(C(=O)OCC)C3)c(C)c2c1=O (configuration not stated),-1.05
3,COc1ccc(N2C(=O)/C(=C/c3cccs3)NC2=S)cc1,1.07
4,S=C(NCc1ccccc1)NCc1ccccc1,0.346
5,Cc1nc2ccccc2cc1C(=O)O,0.0939
6,COC(=O)Cn1c(=NC(=O)c2ccc(OC)c(OC)c2)sc2cc(OC)ccc21,-0.167
7,O=C(Nc1ccccc1)Nc1ccc2snnc2c1,-0.373
8,CCCn1c(SCC(N)=O)nc2c(c1=O)C1(CCCC1)Cc1ccccc1-2,-0.333
9,COC(=O)c1cccc(NC(=O)c2cnoc2C)c1,-0.126
10,O=C(OCC1COc2ccccc2O1)c1c(F)cccc1F (configuration not stated),0.396
11,c1cc(-c2nnc3n2CCCCC3)ccn1,0.91
12,CCN(CC)S(=O)(=O)c1ccc(NC(=O)COC(=O)c2ccc(-n3nc(C)cc3C)cc2)cc1,0.0126
13,Cc1cccc(C)c1OCC(=O)N/N=C/c1cccn1C,-0.372
14,CCOC(=O)Nc1cc2c(cc1C(C)=O)OCO2,0.657
15,O=C(O)C1C2C=CC(C3CC23)C1C(=O)NCCc1ccccc1 (configuration not stated),0.335
16,Cc1ccc(/C=N/n2c(-c3cccs3)n[nH]c2=S)cc1,10 (active)
17,COc1ccc(/C=N/NC(=O)C(=O)Nc2ccccn2)cc1OC,0.813
18,CCc1ccc(C2NC(C(=O)O)CS2)cc1 (configuration not stated),-0.258
19,O=C(NC(=S)Nc1ccccc1)c1ccc(-c2ccccc2)cc1,0.0142

row,SMILES,z-score
1,O=C(Nc1ccc(N2CCN(C(=O)c3ccco3)CC2)c(Cl)c1)c1c(F)c(F)c(F)c(F)c1F,-0.334
2,O=C(c1ccc(Cl)cc1)C1CCN(C(=O)C2CC2)CC1,0.108
3,Cc1cc(O)c2c(-c3ccccc3)cc(=O)oc2c1,2.16
4,CN(C)[C@@H]1CCC[C@H]1OC(=O)C(c1ccccc1)c1ccccc1,-1.41
5,C=CCC(NC(C)c1ccccc1)c1ccco1 (configuration not stated),0.174
6,CCC1=NN(C(=O)c2ccc(C)cc2)C(O)(c2ccc(Br)cc2)C1 (configuration not stated),0.175
7,CCNC(=S)NNC(=O)c1ccccc1Cl,-0.211
8,Cc1ccc(-n2c(C3CC3c3ccc(Cl)cc3)n[nH]c2=S)cc1 (configuration not stated),0.832
9,Cc1c(-n2c(=S)[nH]c3ccccc3c2=O)c(=O)n(-c2ccccc2)n1C,0.153
10,CN1CCN(S(=O)(=O)c2ccc(NC(=S)NC(=O)c3ccccc3)cc2)CC1,0.103
11,CC1CCC(C(C)C)C(OC(=O)CSc2nc(N)cc(=O)[nH]2)C1 (configuration not stated),-0.124
12,CCN(CC)S(=O)(=O)c1csc(C(=O)NCc2ccccc2)c1,2.45
13,CCN1C(=O)CC(N2CCN(c3ccc(C(=O)c4ccccc4)cc3)CC2)C1=O (configuration not stated),-0.153
14,CCC1(C)Cc2c(sc3c2c(=O)n(C)c2nnc(SCc4ccccc4)n32)CO1 (configuration not stated),-0.196
15,CC(=O)C(Sc1ccc2nnc(-c3ccc(C)cc3)n2n1)C(C)=O,1.78
16,O=[N+]([O-])c1ccccc1N/N=C/c1cc2ccccc2nc1Cl,-0.459
17,COc1ccc(OC)c(N2Cc3cc(C)c(C)cc3C2)c1,0.286
18,Cc1nc2ccc(NC(=O)c3ccc(S(=O)(=O)N4CCOCC4)cc3)cc2s1,-0.182
19,O=C(OCCN1C(=O)c2cccc3c(N4CCOCC4)ccc(c23)C1=O)c1cc(Cl)cc(Cl)c1,5.23 (active)

row,SMILES,z-score
1,O=C(Cc1cc(=O)[nH][nH]1)N/N=C/C(Cl)=C/c1ccccc1,-0.191 and -0.199
2,Cc1cccc(NC(=S)NC(=O)c2cccs2)n1,5.04 (active)
3,COC(=O)c1ccccc1NC(=S)N(Cc1ccc2c(c1)OCO2)Cc1cc2ccc(C)cc2[nH]c1=O,0.26
4,Cc1nn(CC(=O)NCc2ccc(OC(C)C)cc2)c(=O)c2cc3occc3n12,-0.4
5,Oc1[nH]c2ccccc2c1/C=N/c1nccs1,2.09
6,C=CCc1c(C)nc(C)nc1N/N=C/c1ccc(F)cc1,-0.164
7,COc1cc(C)c(NC(=S)Nc2ccc(Cl)c(Cl)c2)cc1OC,0.396
8,Cc1cc(C(=O)N/N=C/c2cccnc2)c(C)o1,0.000639
9,CCOC(=O)c1c(-c2ccccc2)oc2ccc(OC)cc12,0.0333
10,C#CCn1cc(/C=N/NC(=O)c2cc3ccccc3o2)c2ccccc21,-0.24
11,O=C(COC(=O)Cc1ccc(Cl)cc1Cl)NCCC1=CCCCC1,-1.17
12,CCCN1C(=O)/C(=C/c2ccco2)SC1=Nc1ccc(OC)cc1,-0.105
13,COc1ccc(S(=O)(=O)N(CCN2CCOCC2)Cc2cc(OC)ccc2OC)cc1,-0.389
14,Cc1nc(Nc2ccccc2)[nH]c(=O)c1CCC(C)C,2.73
15,CCCCCn1c(=N)n(CC(O)COc2ccccc2OC)c2ccccc21 (configuration not stated),-1.11
16,S=C(NCc1ccco1)N/N=C/c1ccc(Cl)cc1,2.21
17,COc1cc(CNCC(C)C)cc(Br)c1OCC(=O)Nc1ccccc1,2.21
18,CC1=CC(C)(C)N(C(=O)CSc2ncn[nH]2)c2ccc(C)cc21,0.223
19,CCCS(=O)(=O)N1CCCC(C(=O)NCCCN(C)c2ccccc2)C1 (configuration not stated),0.0444
